PubChem BioAssay (EPA / NIEHS)
Some compounds were tested as several samples or in several runs, with calls that do not always agree. Activity calls are given as the source filed them. The calls were made as follows: active = hit-call score of the fitted dose curve at least 0.9, where 1 is the maximum; inactive = score below 0.9.

Test: CCTE_Shafer_MEA_dev_per_burst_spike_percent: CCTE's Neural Network Formation Assay for Percent of Spikes in a Burst, Shafer Lab (AID 2284032);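 as to AC50: fitted as a decrease in burst spike percentage below DMSO baseline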
Summary of the method: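 Value is trapezoidal AUC over recordings on days 5, 7, 9 and 12 of the well-mean fraction of spikes falling in single-electrode bursts; rat cortical cultures exposed continuously from plating, treatment renewed DIV 5 and 9, fitted downward against DMSO.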

Compound | outcome | AC50
O=C(F)C(F)(F)C(F)(F)C(F)(F)C(F)F | inactive | –
COC(=O)C(F)(F)C(F)(F)C(F)(F)C(F)(F)C(F)(F)F | inactive | –
O=CC(F)(F)C(F)(F)C(F)(F)C(F)F | inactive | –
O=P(O)(O)CCC(F)(F)C(F)(F)C(F)(F)C(F)(F)C(F)(F)C(F)(F)F | inactive | –
CN(CCO)S(=O)(=O)C(F)(F)C(F)(F)C(F)(F)C(F)(F)C(F)(F)C(F)(F)C(F)(F)C(F)(F)F | inactive | –
O=C(CC(=O)C(F)(F)C(F)(F)C(F)(F)F)c1cccs1 | – | 8.19 µM (active)
COC(=O)C(F)(F)C(F)(F)C(F)(F)F | inactive | –
C=CC(F)(F)C(F)(F)C(F)(F)C(F)(F)F | inactive | –
O=P(O)(O)CCC(F)(F)C(F)(F)C(F)(F)C(F)(F)C(F)(F)C(F)(F)C(F)(F)C(F)(F)F | – | 4.78 µM (active)
OCC(F)(F)C(F)(F)C(F)(F)C(F)(F)C(F)(F)C(F)(F)C(F)(F)C(F)(F)C(F)(F)C(F)(F)C(F)(F)F | inactive | 15 µM (active)
O=C(F)C(F)(F)C(F)(F)C(F)(F)C(=O)F | inactive | –
CN(Cc1cnc2nc(N)nc(N)c2n1)c1ccc(C(=O)N[C@@H](CCC(=O)O)C(=O)O)cc1 | – | 0.0318 µM (active)
FC(F)=C(F)C(F)(F)C(F)(F)C(F)(F)C(F)F | inactive | –
